# Assay results reported in PubChem BioAssay AID2006 (Sanford-Burnham Center for Chemical Genomics, 2009).
# Out of some 290,000 compounds screened, about 1,000 (0.34%) were called active. The sample holds actives, similar compounds and a random draw of the others, so the mix is not that of the screen. Cut-off read from the data, not from the text of the source: active = inhibition above about 50% (passing the limit was not always enough); inconclusive = no clear call, values can overlap the other calls.
# Molecular target: SUMO-conjugating enzyme UBC9 (Homo sapiens) (UniProt P63279)
# Experiment: inhibitors of in vitro SUMOylation cascade, primary screen, biochemical, HTRF, uHTS (AID 2006)
# Details: HTRF SUMOylation assay, SAE1/SAE2 + UBC9, in vitro, at 35 µM, stronger effect = higher value
# Sequence of SUMO-conjugating enzyme UBC9 (Homo sapiens) (P63279 whole entry, looked up): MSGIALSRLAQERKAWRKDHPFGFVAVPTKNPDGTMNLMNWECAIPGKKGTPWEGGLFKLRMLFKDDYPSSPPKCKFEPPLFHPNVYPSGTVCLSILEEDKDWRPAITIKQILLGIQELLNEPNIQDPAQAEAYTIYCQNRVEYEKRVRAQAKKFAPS
Structure (SMILES),inhibition,inhibition (average of repeat tests)
Cc1c(Cl)cccc1NC(=O)CCC(=O)N/N=C/c1ccco1,-5.3% (inactive),
CCC(CC)C(=O)Nc1ccc(S(=O)(=O)Nc2nccs2)cc1,14.7% (inactive),
COCC(C)OC(=O)c1c(N)n(CCCN2CCOCC2)c2nc3ccccc3nc12 (centres undefined),48.2% (inactive),
COc1ccc(CN2C3CCCC2CC(NC(=O)c2cccc(F)c2)C3)cc1 (centres undefined),8.9% (inactive),
O=C(NCc1ccccn1)c1ccc2nc(-c3ccco3)c(-c3ccco3)nc2c1,74.1% (active),
CC(C)=CCCC(C)CN1CCC(n2nccc2NC(=O)c2ccccc2)CC1 (centres undefined),7% (inactive),
CCOC(=O)c1sc2nc(CSc3ccccc3)[nH]c(=O)c2c1C,25.9% (inactive),
Clc1ccccc1CSc1nnc(-c2ccco2)c(-c2ccco2)n1,35.9% (inactive),
Oc1c(Cl)cc(Cl)c(Cl)c1Cc1c(O)c(Cl)cc(Cl)c1Cl,71.9% (active),
Cc1ccc(N=C2NC(=O)/C(=C/C=C/c3ccco3)S2)cc1C,54.8% (active),
Cc1ccc2nc(-c3ccncc3)cc(C(=O)Nc3ccncc3)c2c1,-4.4% (inactive),
Cc1ccc(NC(=O)CN2CCc3ccccc3C2)cc1C,-5.2% (inactive),
COC(=O)COc1ccc2c(c1C)O/C(=C\c1ccco1)C2=O,16.9% (inactive),
COc1c(O)ccc2c1CN1CCc3cc4c(cc3C1C2)OCO4 (centres undefined),12.8% (inactive),
Cc1c(-c2cccc(Cl)c2)nc2ccccc2c1C(=O)OCC(=O)N(C)C1CCS(=O)(=O)C1 (centres undefined),0.4% (inactive),
Cc1[nH]c2c(C(=O)N3CCCC(CCC(=O)NCc4ccccc4F)C3)cccc2c1C (centres undefined),-0.7% (inactive),
O=C(O)c1cccc(S(=O)(=O)Nc2ccc(O)cc2Sc2nc3ccccc3s2)c1,-14.5% (inactive),
CC(CC(=O)N1CCN(S(=O)(=O)c2ccccc2)CC1)n1cncn1 (centres undefined),14.6% (inactive),
CC(C)[C@H](NC(=O)OCc1ccccc1)C(=O)OCc1ccccc1,-16.4% (inactive),
CC(=O)Oc1ccc2c(C)c(CC(C)O)c(=O)oc2c1 (centres undefined),52.6% (active),46.3%

Structure (SMILES),inhibition,inhibition (average of repeat tests)
CCCCN(C)CCCNC(=O)c1cc(-c2cccs2)nc2ccccc12,20.3% (inactive),
Cc1cnc(C(=O)N2CCCC(N3CCN(c4ccccc4F)CC3)C2)cn1 (centres undefined),5.2% (inactive),
O=C(CNC(=O)c1ccc(F)cc1)c1ccccc1,-1.3% (inactive),
C=CCc1ccccc1OCC(O)CN1CCN(CCO)CC1 (centres undefined),0.7% (inactive),
O=C(Nc1ccc(N2CCCC2=O)cc1)c1cncc(Br)c1,-7.3% (inactive),
CC(=O)Nc1ccc(S(=O)(=O)Nc2cc(C)cn(Cc3ccc(C)cc3)c2=O)cc1,14.3% (inactive),
O=C(Nc1ccccc1Cl)/C(Cl)=C(\Cl)S(=O)c1ccccc1 (centres undefined),57% (active),
Cc1cc(/C=C2\SC(=O)N(C)C2=O)c(C)n1-c1cccc(C(=O)O)c1,0.8% (inactive),
COC(=O)C1=C(C)NC(=O)CC1c1ccccc1OC (centres undefined),10.4% (inactive),
CCCCCCNS(=O)(=O)c1ccccc1Br,21.7% (inactive),
Cc1ccc(S(=O)(=O)c2c(N)n(C)c3nc4ccccc4nc23)cc1,18.6% (inactive),
N#Cc1ccc(Oc2ccc(C(F)(F)F)cc2NC(=O)c2ccc(F)cc2)cc1,-26.5% (inactive),
COc1ccc(NC(=O)CC(NC(C)c2ccccc2)C(=O)O)cc1 (centres undefined),6.5% (inactive),
O=C(CCCN1C(=O)/C(=C/c2ccco2)SC1=S)Nc1ccccc1,23.1% (inactive),
COc1cc2c(cc1OC)C(C(=O)Nc1cc(C)c(OC)c(C)c1)CC(=O)N2 (centres undefined),1.4% (inactive),
O=[N+]([O-])C(=c1ccc2c(c1)N1C3=C(CCCC3)CC3CCCCC31N=2)[N+](=O)[O-] (centres undefined),57.5% (active),
Cc1ccc(C2Nc3cccc4cccc(c34)N2)cc1,8.5% (inactive),
CCc1nn(CCCC(=O)NC(C)c2ccccc2)c(=O)c2cc3occc3n12 (centres undefined),10.2% (inactive),
CC(=O)Nc1ccc(-c2cn3cccnc3n2)cc1,55.4% (active),53.3%
COC(=O)c1cc(OCC(=O)NC2CCCc3ccccc32)cc(C(=O)OC)c1 (centres undefined),11.7% (inactive),

Structure (SMILES),inhibition,inhibition (average of repeat tests)
Cc1cccc(OCC(O)Cn2c(N3CCCCC3)nc3c2c(=O)[nH]c(=O)n3C)c1 (centres undefined),20.6% (inactive),
Cc1cccc(N=C2NC(=O)/C(=C/c3cn(C)c4ccccc34)S2)c1,12.3% (inactive),
CN1CCN(c2ccc(S(=O)(=O)Nc3ccccc3)cc2[N+](=O)[O-])CC1,21.3% (inactive),
COc1ccc(NC(=O)CN(C)CC(=O)Nc2cccc(C(F)(F)F)c2)cc1,0.2% (inactive),
CC(=O)N1c2ccc(S(=O)(=O)N3CCCC(C(=O)Nc4cccc(F)c4)C3)cc2CC1C (centres undefined),12.3% (inactive),
O=c1oc2ccccc2cc1-c1csc(Nc2ccc(O)cc2)n1,7.7% (inactive),
O=C(Nc1ccccc1N1CCCC1)c1ccc2ccccc2c1,1.5% (inactive),
CN1C(=O)/C(=C/c2ccco2)SC1=Nc1cccc(C(=O)O)c1,52.8% (active),
CCn1cc(CN2CCN(CC(C)(C)C)C(CCO)C2)c2ccccc21 (centres undefined),5.7% (inactive),
CC(C)(C)c1ccc(NC(=O)NCc2ccco2)cc1,-11.5% (inactive),
Oc1ccc(C2Nc3cccc4cccc(c34)N2)cc1,31.7% (inactive),
COc1ccccc1NC(=O)C1CCCN1S(=O)(=O)c1ccc(Cl)cc1 (centres undefined),-4.9% (inactive),
CCOC(=O)c1ccc[n+](CC(=O)Nc2ccccc2OC(F)F)c1,-3.9% (inactive),
Cc1ccc(N2NC(=O)/C(=C/C=C/c3ccco3)C2=O)cc1C,-18.1% (inactive),
COc1ccc(Cc2n[nH]c(=S)n2NC(=O)Nc2ccc(C)cc2)cc1,68.1% (active),49.6%
Cn1c(-c2ccco2)nc2cc3ccccc3cc21,44.7% (inactive),
COCCN(CCOC)S(=O)(=O)c1ccc(C(=O)Nc2nc3c(s2)CCc2ccccc2-3)cc1,67% (active),53%
O=C(Nc1ccccc1Cl)Nn1cnnc1,10.4% (inactive),
O=S(=O)(c1ccc(Br)c2ccccc12)N1CCOCC1,2.6% (inactive),
CC(C)(C)NC(=O)CN(Cc1cccs1)C(=O)CNS(=O)(=O)c1ccccc1,5.5% (inactive),
